Results as given in the supplement of paper PMC6658780.
Counter-ions that a name gives are not always drawn. ± gives the standard deviation of the averaged measurements.

Experiments:
[1] = test system: Klebsiella pneumoniae KPC-119; test: percent growth inhibition of drug alone vs DMSO control; higher = more growth inhibition; conditions: antibiotic (0.125x MIC): none (0.1% DMSO)
[2] = test system: Klebsiella pneumoniae NCTC-13439; test: as above; conditions: antibiotic (0.125x MIC): none (0.1% DMSO)
[3] = test system: Klebsiella pneumoniae KPC-119; test: percent growth inhibition of drug + antibiotic vs DMSO control; higher = more growth inhibition
[4] = test system: Klebsiella pneumoniae NCTC-13439; test: as above
[5] = test system: Escherichia coli ATCC BAA-2469; test: as above; conditions: 7 µM
Method: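 Prestwick drugs tested at 20 uM and 7 uM with an antibiotic at 0.125x MIC (16 mg/L when MIC >128 mg/L) against E. coli ATCC BAA-2469 (NDM-1) in CAMHB, 384-well plates, duplicate runs. Percent growth inhibition was computed from OD600 (24 h minus 0 h) relative to DMSO wells. Drug + DMSO-only wells are also given. […]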

[6] = antibiotic (0.125x MIC): colistin, 7 µM
[7] = antibiotic (0.125x MIC): colistin, 20 µM
[8] = antibiotic (0.125x MIC): gentamicin, 7 µM
[9] = antibiotic (0.125x MIC): gentamicin, 20 µM
[10] = antibiotic (0.125x MIC): ciprofloxacin, 7 µM
[11] = antibiotic (0.125x MIC): tigecycline, 7 µM
[12] = antibiotic (0.125x MIC): tigecycline, 20 µM

Compound: O=C1OCCN1/N=C/c1ccc([N+](=O)[O-])o1 [Furazolidone]
- percent growth inhibition of drug alone ([1]; 7 µM): 18.3 ± 1.2%
- percent growth inhibition of drug alone ([1]; 20 µM): 39.8 ± 1.6%
- percent growth inhibition of drug alone ([2]; 7 µM): 17.5 ± 3%
- percent growth inhibition of drug alone ([2]; 20 µM): 49.8 ± 1.5%
- percent growth inhibition [3, 6]: 96.1 ± 7%
- percent growth inhibition [3, 7]: 99.62 ± 0.88%
- percent growth inhibition [3, 8]: 17.8 ± 1.7%
- percent growth inhibition [3, 9]: 99.78 ± 0.13%
- percent growth inhibition [4, 10]: 17 ± 1.2%
- percent growth inhibition ([4]; antibiotic (0.125x MIC): ciprofloxacin, 20 µM): 99.97 ± 0.19%
- percent growth inhibition [4, 11]: 26.3 ± 2.4%

Compound: CCCCCCCCNC(C)C(O)c1ccc(SC(C)C)cc1 (configuration not stated) [Suloctidil]
- percent growth inhibition of drug alone ([1]; 7 µM): -1.6 ± 0.96%
- percent growth inhibition of drug alone ([1]; 20 µM): -1.21 ± 1.4%
- percent growth inhibition ([5]; antibiotic (0.125x MIC): meropenem): 1.25 ± 3.5%
- percent growth inhibition [3, 6]: 3.9 ± 5.4%
- percent growth inhibition [3, 7]: 94.63 ± 0.84%

Compound: OC(c1cc(C(F)(F)F)nc2c(C(F)(F)F)cccc12)C1CCCCN1 (configuration not stated) [Mefloquine hydrochloride]
- percent growth inhibition of drug alone ([1]; 7 µM): 0.355 ± 6.6%
- percent growth inhibition of drug alone ([1]; 20 µM): -2.15 ± 1.1%
- percent growth inhibition [3, 6]: 1.61 ± 13%

Compound: CO[C@H]1/C=C/O[C@@]2(C)Oc3c(C)c(O)c4c(c3C2=O)C2=NC3(CCN(CC(C)C)CC3)NC2=C(NC(=O)/C(C)=C\C=C\[C@H](C)[C@H](O)[C@@H](C)[C@@H](O)[C@@H](C)[C@H](OC(C)=O)[C@@H]1C)C4=O [Rifabutin]
- percent growth inhibition of drug alone ([1]; 7 µM): 8.64 ± 2.6%
- percent growth inhibition of drug alone ([1]; 20 µM): 73.8 ± 3.7%
- percent growth inhibition of drug alone ([2]; 7 µM): 5.74 ± 2.1%
- percent growth inhibition [3, 6]: 97.8 ± 1.9%
- percent growth inhibition [3, 7]: 98.1 ± 2.2%
- percent growth inhibition [3, 8]: 41.8 ± 7%
- percent growth inhibition [3, 9]: 99.4 ± 0.45%
- percent growth inhibition ([3]; antibiotic (0.125x MIC): meropenem, 20 µM): 99.645 ± 0.017%
- percent growth inhibition [4, 10]: 21.5 ± 7.5%
- percent growth inhibition [4, 12]: 30.9 ± 7.2%

Compound: CN(C)c1ccc(O)c2c1C[C@H]1C[C@H]3[C@H](N(C)C)C(O)=C(C(N)=O)C(=O)[C@@]3(O)C(O)=C1C2=O [Minocycline hydrochloride]
- percent growth inhibition of drug alone ([1]; 7 µM): 10.9 ± 1.6%
- percent growth inhibition of drug alone ([1]; 20 µM): 52.8 ± 2.3%
- percent growth inhibition of drug alone ([2]; 7 µM): 3.05 ± 3.2%
- percent growth inhibition of drug alone ([2]; 20 µM): 6.86 ± 3.9%
- percent growth inhibition [3, 6]: 97.33 ± 0.15%
- percent growth inhibition [3, 7]: 97.8 ± 1.9%
- percent growth inhibition [3, 8]: 6.41 ± 2.8%
- percent growth inhibition [3, 9]: 95.3 ± 1.8%
- percent growth inhibition [4, 11]: -1.9 ± 6.7%
- percent growth inhibition [4, 12]: 49.8 ± 7.5%

Compound: CCn1cc(C(=O)O)c(=O)c2cc(F)c(N3CCN(C)CC3)cc21 [Pefloxacine]
- percent growth inhibition of drug alone ([1]; 7 µM): 12.5 ± 1.1%
- percent growth inhibition of drug alone ([1]; 20 µM): 51.2 ± 3.2%
- percent growth inhibition [3, 8]: 11.4 ± 19%

Compound: NS(=O)(=O)c1cc2c(cc1C(F)(F)F)NC(Cc1ccccc1)NS2(=O)=O (configuration not stated) [Bendroflumethiazide]
- percent growth inhibition ([5]; antibiotic (0.125x MIC): gentamicin): -0.966 ± 1.2%

Compound: CN1CCN(c2c(F)cc3c(=O)c(C(=O)O)cn4c3c2SCC4)CC1 [Rufloxacin]
- percent growth inhibition of drug alone ([1]; 7 µM): 14.6 ± 2.5%
- percent growth inhibition of drug alone ([1]; 20 µM): 83.22 ± 0.72%
- percent growth inhibition [3, 6]: 96.6 ± 3.1%
- percent growth inhibition [3, 7]: 93.89 ± 0.36%

Compound: CC[C@H]1OC(=O)[C@H](C)[C@@H](O[C@H]2C[C@@](C)(OC)[C@@H](O)[C@H](C)O2)[C@H](C)[C@@H](O[C@@H]2O[C@H](C)C[C@H](N(C)C)[C@H]2O)[C@](C)(OC)C[C@@H](C)C(=O)[C@H](C)[C@@H](O)[C@]1(C)O [Clarithromycin]
- percent growth inhibition of drug alone ([1]; 7 µM): 0.744 ± 2.4%
- percent growth inhibition of drug alone ([1]; 20 µM): 3.19 ± 2.3%
- percent growth inhibition [3, 7]: 3.22 ± 2.8%

Compound: C[C@@H]1CN(c2c(F)c(N)c3c(=O)c(C(=O)O)cn(C4CC4)c3c2F)C[C@H](C)N1 [Sparfloxacin]
- percent growth inhibition of drug alone ([1]; 7 µM): 33.5 ± 3.3%
- percent growth inhibition of drug alone ([1]; 20 µM): 99.04 ± 0.49%
- percent growth inhibition [3, 6]: 99.4 ± 0.42%
- percent growth inhibition [3, 7]: 99.2 ± 0.83%

Compound: CO/N=C(\C(=O)N[C@@H]1C(=O)N2C(C(=O)O)=C(COC(C)=O)CS[C@H]12)c1csc(N)n1 [Cefotaxime sodium salt]
- percent growth inhibition of drug alone ([1]; 7 µM): 4.98 ± 2%
- percent growth inhibition of drug alone ([1]; 20 µM): 37.8 ± 0.86%
- percent growth inhibition [3, 8]: 29.3 ± 2.3%

Compound: CCOC(=O)OC(C)OC(=O)[C@@H]1N2C(=O)[C@@H](NC(=O)[C@H](N)c3ccccc3)[C@H]2SC1(C)C (some centres not stated) [Bacampicillin hydrochloride]
- percent growth inhibition of drug alone ([1]; 7 µM): 0.511 ± 1.4%
- percent growth inhibition of drug alone ([1]; 20 µM): -0.333 ± 0.47%
- percent growth inhibition [3, 6]: -4.19 ± 0.78%

Compound: Oc1c(Cl)cc(Cl)c(Cl)c1Cc1c(O)c(Cl)cc(Cl)c1Cl [Hexachlorophene]
- percent growth inhibition of drug alone ([1]; 7 µM): 0.779 ± 4.2%
- percent growth inhibition of drug alone ([1]; 20 µM): 18.8 ± 7.5%
- percent growth inhibition [3, 6]: 4.52 ± 2.5%

Compound: CC1CCc2c(N3CCC(O)CC3)c(F)cc3c(=O)c(C(=O)O)cn1c23 (configuration not stated) [Nadifloxacin]
- percent growth inhibition of drug alone ([1]; 7 µM): 6.2 ± 4.4%
- percent growth inhibition of drug alone ([1]; 20 µM): 36 ± 4.7%
- percent growth inhibition [3, 6]: 82.4 ± 20%
- percent growth inhibition [3, 7]: 98.1 ± 1.5%

Compound: CCN1CCCC1CNC(=O)c1cc(S(N)(=O)=O)ccc1OC (configuration not stated) [Sulpiride]
- percent growth inhibition of drug alone ([1]; 7 µM): -2.88 ± 3.1%
- percent growth inhibition of drug alone ([1]; 20 µM): -3.73 ± 0.65%
- percent growth inhibition [3, 7]: -7.13 ± 1.4%

Compound: COc1cccc2c1C(=O)c1c(O)c3c(c(O)c1C2=O)C[C@@](O)(C(C)=O)C[C@@H]3O[C@H]1C[C@H](N)[C@H](O)[C@H](C)O1 [Daunorubicin hydrochloride]
- percent growth inhibition of drug alone ([1]; 7 µM): 5 ± 0.63%
- percent growth inhibition of drug alone ([1]; 20 µM): 5.26 ± 2.2%
- percent growth inhibition [3, 6]: -2.48 ± 6.2%
- percent growth inhibition [3, 7]: 97.24 ± 0.46%

Compound: CCC[C@@H]1C[C@@H](C(=O)N[C@@H]([C@H]2O[C@H](SC)[C@H](O)[C@@H](O)[C@H]2O)[C@H](C)Cl)N(C)C1 [Clindamycin hydrochloride]
- percent growth inhibition of drug alone ([1]; 7 µM): 12 ± 1.4%
- percent growth inhibition of drug alone ([1]; 20 µM): 28.5 ± 0.74%
- percent growth inhibition [3, 6]: 44.3 ± 4.1%

Compound: Oc1c(I)cc(Cl)c2cccnc12 [Clioquinol]
- percent growth inhibition of drug alone ([1]; 7 µM): 12.1 ± 5%
- percent growth inhibition of drug alone ([1]; 20 µM): 44.53 ± 0.32%
- percent growth inhibition [3, 6]: 47.2 ± 5.2%
- percent growth inhibition [3, 7]: 98.97 ± 0.28%

Compound: CCN(CC)CCOC(=O)C1(C2CCCCC2)CCCCC1 [Dicyclomine hydrochloride]
- percent growth inhibition of drug alone ([1]; 7 µM): 0.63 ± 2%
- percent growth inhibition of drug alone ([1]; 20 µM): 2.04 ± 2.2%
- percent growth inhibition [3, 7]: -2.28 ± 7.1%

Compound: C=C1c2c(Cl)ccc(O)c2C(=O)C2=C(O)[C@]3(O)C(=O)C(C(N)=O)=C(O)[C@@H](N(C)C)[C@@H]3[C@@H](O)[C@H]12.O=C(O)c1cc(S(=O)(=O)O)ccc1O [Meclocycline sulfosalicylate]
- percent growth inhibition of drug alone ([1]; 7 µM): 2.09 ± 6.8%
- percent growth inhibition of drug alone ([1]; 20 µM): 7.24 ± 1.1%
- percent growth inhibition [3, 7]: 10.3 ± 2.3%

Compound: Clc1ccc(CCC(Cn2ccnc2)Sc2c(Cl)cccc2Cl)cc1 (configuration not stated) [Butoconazole nitrate]
- percent growth inhibition of drug alone ([1]; 7 µM): -1.2 ± 2.2%
- percent growth inhibition of drug alone ([1]; 20 µM): 2.34 ± 3.2%
- percent growth inhibition [3, 7]: 6.76 ± 0.1%

Compound: CN(C)CCOC(c1ccc(Cl)cc1)c1ccccn1 (configuration not stated) [Carbinoxamine maleate salt]
- percent growth inhibition of drug alone ([1]; 7 µM): -6.88 ± 0.94%
- percent growth inhibition of drug alone ([1]; 20 µM): -3.08 ± 0.79%
- percent growth inhibition [3, 7]: -10.7 ± 4.1%

Compound: CC(C)(C)CC(C)(C)c1ccc(OCCOCC[N+](C)(C)Cc2ccccc2)cc1 [Benzethonium chloride]
- percent growth inhibition of drug alone ([1]; 7 µM): 2.21 ± 0.87%
- percent growth inhibition of drug alone ([1]; 20 µM): 2.03 ± 2.5%
- percent growth inhibition [3, 6]: 4.69 ± 10%
- percent growth inhibition [3, 7]: 97.15 ± 0.41%
